Here are results for 6 compounds from ChEMBL document CHEMBL2218924, “A broad activity screen in support of a chemogenomic map for kinase signalling research and drug discovery” (Biochem J, 2013).

The target in assay [1] is Mast/stem cell growth factor receptor Kit (Homo sapiens) (UniProt P10721). Particulars: at 1 µM.
Assay [2] shares this target. Particulars: at 10 µM.
Assay [3] has as its target Proto-oncogene tyrosine-protein kinase Src (Homo sapiens) (UniProt P12931). Particulars: at 1 µM.
Assay [4] shares this target. Particulars: at 10 µM.
Assay [5] addresses T1, Eukaryotic elongation factor 2 kinase (Homo sapiens) (UniProt O00418).
T1 sequence (whole entry): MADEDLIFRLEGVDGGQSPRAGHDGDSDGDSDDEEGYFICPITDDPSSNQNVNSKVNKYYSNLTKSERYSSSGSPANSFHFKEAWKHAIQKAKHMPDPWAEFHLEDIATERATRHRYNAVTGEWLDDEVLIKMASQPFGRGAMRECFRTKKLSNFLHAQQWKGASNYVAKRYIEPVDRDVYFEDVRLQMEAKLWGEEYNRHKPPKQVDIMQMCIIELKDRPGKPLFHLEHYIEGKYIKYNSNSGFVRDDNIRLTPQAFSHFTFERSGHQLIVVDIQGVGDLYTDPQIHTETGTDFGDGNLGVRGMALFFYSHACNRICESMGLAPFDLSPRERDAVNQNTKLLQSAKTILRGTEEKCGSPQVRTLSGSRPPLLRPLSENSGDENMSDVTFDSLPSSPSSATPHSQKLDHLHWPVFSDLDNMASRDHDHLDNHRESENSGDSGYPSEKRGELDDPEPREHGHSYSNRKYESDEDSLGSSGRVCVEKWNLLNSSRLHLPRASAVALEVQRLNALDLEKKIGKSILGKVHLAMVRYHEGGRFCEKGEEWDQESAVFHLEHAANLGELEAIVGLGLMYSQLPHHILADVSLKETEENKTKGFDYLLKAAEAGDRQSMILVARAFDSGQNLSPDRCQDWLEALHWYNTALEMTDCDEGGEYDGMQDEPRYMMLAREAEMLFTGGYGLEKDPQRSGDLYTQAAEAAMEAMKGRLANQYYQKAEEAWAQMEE
Particulars: at 10 µM.

The target of assay [6] is Serine/threonine-protein kinase mTOR (Homo sapiens) (UniProt P42345). Particulars: at 1 µM.
Assay [7] has the same target. Particulars: at 10 µM.
Assay [8] shares this target. Particulars: at 10 µM. The source holds these as a separate data set.
The target in assay [9] is Ribosomal protein S6 kinase beta-1 (Homo sapiens) (UniProt P23443). Particulars: at 1 µM.
The target is the same in assay [10]. Particulars: at 10 µM.
The target in assay [11] is Serine/threonine-protein kinase Nek6 (Homo sapiens) (UniProt Q9HC98). Particulars: at 1 µM.
For assay [12] the target is unchanged. Particulars: at 10 µM.
Assay [13] concerns the target Serine/threonine-protein kinase Nek7 (Homo sapiens) (UniProt Q8TDX7). Particulars: at 1 µM.
Assay [14] has the same target. Particulars: at 10 µM.
The target of assay [15] is T2, Serine/threonine-protein kinase NLK (Homo sapiens) (UniProt Q9UBE8).
T2 sequence (whole entry): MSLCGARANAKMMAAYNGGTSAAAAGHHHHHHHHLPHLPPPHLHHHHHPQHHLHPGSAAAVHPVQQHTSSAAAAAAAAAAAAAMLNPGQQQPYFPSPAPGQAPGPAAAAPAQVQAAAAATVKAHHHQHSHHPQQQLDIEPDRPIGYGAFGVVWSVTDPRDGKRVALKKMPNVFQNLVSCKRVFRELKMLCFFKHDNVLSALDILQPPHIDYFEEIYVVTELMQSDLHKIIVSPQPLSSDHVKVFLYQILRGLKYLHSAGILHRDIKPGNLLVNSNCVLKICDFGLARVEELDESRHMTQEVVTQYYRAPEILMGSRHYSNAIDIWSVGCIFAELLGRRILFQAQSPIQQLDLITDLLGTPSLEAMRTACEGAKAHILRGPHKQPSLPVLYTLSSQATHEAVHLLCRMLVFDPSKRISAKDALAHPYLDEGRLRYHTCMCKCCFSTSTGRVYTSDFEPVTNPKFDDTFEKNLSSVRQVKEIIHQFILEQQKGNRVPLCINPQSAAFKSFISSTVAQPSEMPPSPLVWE
Particulars: at 1 µM.

Assay [16] has as its target T2, Serine/threonine-protein kinase NLK (Homo sapiens). Particulars: at 10 µM.
The target in assay [17] is Serine/threonine-protein kinase PAK 2 (Homo sapiens) (UniProt Q13177). Particulars: at 1 µM.
Assay [18] shares this target. Particulars: at 10 µM.
For assay [19], the target named is T1, Eukaryotic elongation factor 2 kinase (Homo sapiens). Particulars: at 1 µM.
The target in assay [20] is Serine/threonine-protein kinase mTOR (Homo sapiens) (UniProt P42345). Particulars: at 1 µM. This is another data set of the same source.

Ribosomal protein S6 kinase beta-1 (Homo sapiens), sequence (P23443 whole entry, looked up): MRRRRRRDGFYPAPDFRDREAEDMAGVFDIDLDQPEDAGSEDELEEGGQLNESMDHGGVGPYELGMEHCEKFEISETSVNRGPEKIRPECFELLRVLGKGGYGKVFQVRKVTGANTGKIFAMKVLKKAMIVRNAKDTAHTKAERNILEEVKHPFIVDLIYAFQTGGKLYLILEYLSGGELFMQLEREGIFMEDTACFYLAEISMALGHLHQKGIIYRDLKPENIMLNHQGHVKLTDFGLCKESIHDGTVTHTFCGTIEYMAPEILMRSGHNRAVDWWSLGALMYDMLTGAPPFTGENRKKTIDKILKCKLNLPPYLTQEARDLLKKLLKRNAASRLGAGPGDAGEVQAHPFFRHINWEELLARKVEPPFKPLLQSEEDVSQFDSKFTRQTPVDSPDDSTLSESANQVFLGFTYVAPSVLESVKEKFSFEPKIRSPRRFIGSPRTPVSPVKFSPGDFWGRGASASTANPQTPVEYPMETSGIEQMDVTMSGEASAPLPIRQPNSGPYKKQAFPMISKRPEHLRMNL
Proto-oncogene tyrosine-protein kinase Src (Homo sapiens), sequence (P12931 2-536 limits assumed): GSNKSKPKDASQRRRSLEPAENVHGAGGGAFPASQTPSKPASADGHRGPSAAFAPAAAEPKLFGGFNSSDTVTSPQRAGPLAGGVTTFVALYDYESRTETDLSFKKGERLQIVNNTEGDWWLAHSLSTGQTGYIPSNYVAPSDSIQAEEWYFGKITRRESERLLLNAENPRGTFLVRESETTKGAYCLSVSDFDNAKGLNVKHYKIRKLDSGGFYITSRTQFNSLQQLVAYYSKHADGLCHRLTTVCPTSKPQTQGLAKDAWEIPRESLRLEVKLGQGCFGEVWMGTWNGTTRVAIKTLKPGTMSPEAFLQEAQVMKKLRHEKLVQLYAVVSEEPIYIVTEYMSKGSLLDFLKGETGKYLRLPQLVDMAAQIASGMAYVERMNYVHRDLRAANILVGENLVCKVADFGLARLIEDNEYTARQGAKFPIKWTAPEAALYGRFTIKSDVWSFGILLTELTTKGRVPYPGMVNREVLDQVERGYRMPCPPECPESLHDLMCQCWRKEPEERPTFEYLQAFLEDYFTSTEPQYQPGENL
Serine/threonine-protein kinase Nek6 (Homo sapiens), sequence (Q9HC98 whole entry): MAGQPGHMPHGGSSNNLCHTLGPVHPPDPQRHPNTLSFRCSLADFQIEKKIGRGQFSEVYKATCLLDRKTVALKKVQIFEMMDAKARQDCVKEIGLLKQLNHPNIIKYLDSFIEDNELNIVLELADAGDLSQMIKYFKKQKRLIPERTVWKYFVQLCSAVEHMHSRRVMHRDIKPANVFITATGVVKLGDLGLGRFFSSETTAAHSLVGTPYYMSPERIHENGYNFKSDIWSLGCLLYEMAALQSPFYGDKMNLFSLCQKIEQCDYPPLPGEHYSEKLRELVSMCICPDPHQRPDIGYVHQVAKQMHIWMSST
Mast/stem cell growth factor receptor Kit (Homo sapiens), sequence (P10721 whole entry): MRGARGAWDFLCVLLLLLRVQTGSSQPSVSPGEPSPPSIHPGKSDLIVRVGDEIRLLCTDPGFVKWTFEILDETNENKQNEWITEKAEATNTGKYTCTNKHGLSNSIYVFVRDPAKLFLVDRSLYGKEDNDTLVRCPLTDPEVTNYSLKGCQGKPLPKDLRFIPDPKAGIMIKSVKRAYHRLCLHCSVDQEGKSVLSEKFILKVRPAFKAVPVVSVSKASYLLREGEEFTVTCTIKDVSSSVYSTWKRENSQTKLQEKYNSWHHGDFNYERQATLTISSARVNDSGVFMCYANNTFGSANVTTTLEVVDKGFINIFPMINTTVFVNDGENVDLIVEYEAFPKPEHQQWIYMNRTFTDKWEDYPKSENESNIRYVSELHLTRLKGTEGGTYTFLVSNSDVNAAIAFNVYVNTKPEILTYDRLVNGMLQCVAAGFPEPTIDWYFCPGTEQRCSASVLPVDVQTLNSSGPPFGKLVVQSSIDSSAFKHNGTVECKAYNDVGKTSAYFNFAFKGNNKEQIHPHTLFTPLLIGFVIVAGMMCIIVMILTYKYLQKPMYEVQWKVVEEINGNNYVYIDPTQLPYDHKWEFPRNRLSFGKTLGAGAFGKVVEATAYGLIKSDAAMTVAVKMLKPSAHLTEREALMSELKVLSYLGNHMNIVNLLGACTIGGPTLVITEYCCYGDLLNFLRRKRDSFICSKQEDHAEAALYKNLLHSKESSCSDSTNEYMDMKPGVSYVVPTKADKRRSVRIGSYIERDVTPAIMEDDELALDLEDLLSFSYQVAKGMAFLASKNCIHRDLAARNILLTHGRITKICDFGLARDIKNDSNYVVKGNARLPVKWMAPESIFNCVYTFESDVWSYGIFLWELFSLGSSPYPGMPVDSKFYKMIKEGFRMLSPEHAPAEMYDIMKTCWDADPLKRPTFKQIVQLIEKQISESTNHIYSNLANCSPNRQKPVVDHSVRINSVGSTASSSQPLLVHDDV
Serine/threonine-protein kinase Nek7 (Homo sapiens), sequence (Q8TDX7 whole entry, looked up): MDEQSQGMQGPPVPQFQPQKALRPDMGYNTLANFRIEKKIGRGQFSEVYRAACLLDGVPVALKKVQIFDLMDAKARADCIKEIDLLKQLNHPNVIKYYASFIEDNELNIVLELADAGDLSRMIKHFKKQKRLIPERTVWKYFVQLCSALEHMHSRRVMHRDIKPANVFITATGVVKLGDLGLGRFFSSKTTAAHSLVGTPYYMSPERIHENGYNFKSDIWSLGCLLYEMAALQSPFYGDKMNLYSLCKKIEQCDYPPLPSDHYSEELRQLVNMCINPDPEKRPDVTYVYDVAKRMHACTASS
Serine/threonine-protein kinase PAK 2 (Homo sapiens), sequence (Q13177 whole entry): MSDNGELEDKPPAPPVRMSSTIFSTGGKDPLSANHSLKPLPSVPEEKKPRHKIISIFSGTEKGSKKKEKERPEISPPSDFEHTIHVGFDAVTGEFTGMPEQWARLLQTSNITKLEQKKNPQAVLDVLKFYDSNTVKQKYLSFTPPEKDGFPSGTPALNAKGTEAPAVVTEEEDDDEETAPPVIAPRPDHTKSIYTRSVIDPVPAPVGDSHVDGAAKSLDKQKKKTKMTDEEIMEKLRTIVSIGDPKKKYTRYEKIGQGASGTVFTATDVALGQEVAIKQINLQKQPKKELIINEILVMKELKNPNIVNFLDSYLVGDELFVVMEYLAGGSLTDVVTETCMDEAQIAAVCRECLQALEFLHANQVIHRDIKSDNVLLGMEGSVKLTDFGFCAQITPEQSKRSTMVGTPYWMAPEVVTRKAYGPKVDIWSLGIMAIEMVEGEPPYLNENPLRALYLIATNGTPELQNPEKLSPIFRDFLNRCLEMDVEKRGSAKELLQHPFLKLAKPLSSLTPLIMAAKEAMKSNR

For the compound `Oc1c2ccccc2c2c3c(cccc13)N=N2`, the residual activity was found to be 91% in assay [1]; 30% in [2]; 89% in [3]; 64% in assay [4]; 92% in [5]; 104% in assay [6]. For the same compound, the residual activity is 77% in assay [7]; 84% in assay [8]; 55% in assay [9]; 14% in [10]; 107% (inactive) in [11]; 101% in [12]. Further, the residual activity was 99% (inactive) in [13]; 89% (inactive) in assay [14]; 78% in assay [15]; 71% in [16]; 96% in assay [17]; 86% in assay [18].
As to `O=C1NC(=O)/C(=C/c2ccc3c(c2)OC(F)(F)O3)S1`, the residual activity was 116% in [1]; 102% in [2]; 91% in [3]; 106% in [4]; 85% (inactive) in [19]; 104% in [5]. Also, the residual activity in assay [6] came to 82%; in assay [7], 90%; in [20], 106%; in assay [8] it was 104%; in assay [9] it was 73%; in assay [10] it was 35%. For the same compound, the residual activity was 84% (inactive) in assay [11]; 93% in assay [12]; 100% (inactive) in [13]; 97% (inactive) in [14]; 107% in assay [15]; 84% in assay [16]. Also, the residual activity in assay [17] turned out to be 104%; in [18], 76%.
`O=C1NC(=O)c2cc(Nc3ccc(F)cc3)c(Nc3ccc(F)cc3)cc21`: the residual activity worked out at 113% in assay [1]; 99% in [2]; 74% in assay [3]; 51% in assay [4]; 90% in assay [6]; 85% in [7]. Besides, the residual activity in [20] is 73%; in [8], 85%; in assay [9], 81%; in assay [10], 101%; in assay [11], 112% (inactive); in assay [12], 111%. Further, the residual activity in assay [13] is 98% (inactive); in assay [14] it was 98% (inactive); in [15], 92%; in [16], 80%; in assay [17], 107%; in assay [18], 79%.
For `Cc1ccc(S(=O)(=O)/C=C/C#N)cc1`, the residual activity came to 100% in assay [1]; 114% in assay [2]; 114% in [3]; 76% in [4]; 95% in assay [6]; 101% in assay [7]. The residual activity in assay [20] was 86%; in assay [8], 82%; in assay [9], 133%; in assay [10] it was 102%; in assay [11], 99% (inactive); in assay [12] it was 108%. For the same compound, the residual activity in [13] is 114% (inactive); in assay [14], 87% (inactive); in assay [15], 101%; in assay [16], 92%; in assay [17], 107%; in assay [18] it was 98%.
With `CO[C@H]1C[C@@H]2CC[C@@H](C)[C@@](O)(O2)C(=O)C(=O)N2CCCC[C@H]2C(=O)O[C@H]([C@H](C)C[C@@H]2CC[C@@H](O)[C@H](OC)C2)CC(=O)[C@H](C)/C=C(\C)[C@@H](O)[C@@H](OC)C(=O)[C@H](C)C[C@H](C)/C=C/C=C/C=C/1C`, the residual activity in [1] came to 110%; in assay [2], 101%; in assay [3], 89%; in assay [4] it was 95%; in [6] it was 57%; in assay [7], 51%. Further, the residual activity in assay [20] was -17%; in assay [8], 4%; in assay [9], 92%; in assay [10], 147%; in assay [11], 97% (inactive); in [12], 118%. The residual activity in assay [13] was 97% (inactive); in assay [14], 115% (inactive); in assay [15], 101%; in assay [16], 91%; in assay [17] it was 101%; in assay [18], 95%.
For the compound `Ic1cccc(CSc2nnc(-c3ccncc3)o2)c1`, the residual activity in [1] came out at 97%; in assay [2] it was 102%; in assay [3] it was 113%; in assay [4], 83%; in assay [6] it was 108%; in [7] it was 102%. For the same compound, the residual activity in assay [20] was 108%; in assay [8], 109%; in assay [9], 55%; in assay [10] it was 32%; in [11], 113% (inactive); in [12], 115%. The residual activity in [13] is 101% (inactive); in assay [14] it was 81% (inactive); in assay [15] it was 89%; in assay [16], 89%; in assay [17], 104%; in assay [18] it was 92%.
